Measured values published in the supplement of paper PMC11417369.
± gives the standard deviation of the averaged measurements. Whole data set: some 25,000 sequences, median “ln(normalized median fluorescence intensity)” near 10, cut for the highest 2% near 12. What follows is part of a selection rich in the highest values, with near analogues and random picks from the rest.

These sequences were tested on PfAP2-G AP2 domain (GST-tagged) (assay: gcPBM binding intensity (ln(normalized median fluorescence intensity)); higher = stronger DNA binding).
Method in brief: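 GST-tagged P. falciparum DNA-binding domains, expressed in E. coli (about 25 μg on average), were applied for 1 h to an Agilent 4 × 180k array of primer-extended double-stranded 36-bp intergenic genomic probes plus negative controls. The binding buffer was 1× PBS with 1% milk, 0.2 mg/ml BSA, 0.5% salmon testes DNA and 0.03% Triton X-100. Bound protein was detected with Alexa488 anti-GST antibody and scanned at 488 nm. Binding intensity is the highest Masliner-normalised natural-log median intensity across replicate spots of either probe orientation.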

Sequence	gcPBM binding intensity (ln)
GTAATTTTAAAGAAAAGTACACATTTATTAATTATT [XGTACX_site4468]	11.5 ± 1.2
TCTTTTGCCCAAAAAGGTACACACCACAATTTAAAT [XGTACX_site1482]	11.4 ± 0.88
ACACAAAAATAAAAATGTACAAATTAAAAAAAATGA [XGTACX_site2083]	10.8 ± 0.42
TTAAGAATATCTTAGAGTACATTTTATCATCTTAAA [XGTACX_site8298]	11 ± 0.68
CACCCACCCACATACACACACATACACATATATATA [CACACA_site1722]	10.2 ± 0.25
TATAAGAATAAAAAGGGTACATAAAATAATAATATA [XGTACX_site2355]	11.3 ± 0.73
ACTTTTTTAATGTTACGTACACATAAATAATAATTA [XGTACX_site8092]	11.6 ± 0.9
AAAAAAAAAAAAAAAAGTACATATATATATATAATT [XGTACX_site4437]	11.5 ± 0.86
AATTCTTTTTTCAACACACACACACCCGAAAATATA [CACACA_site3111]	10.3 ± 0.28
AAAATATTTAATAGAAGTACACATGTATATATACAT [XGTACX_site8942]	11.6 ± 1.2
TTATATATTTTTAGGTGTACTTTTTTTTTTTTTTTT [XGTACX_site8164]	11.7 ± 0.91
TACATATACATATACACACACACACCCAAATAAATA [CACACA_site1344]	10.3 ± 0.35
CCTTTCTATTGAAAATGTACATATATATTATTATAT [XGTACX_site5527]	11.1 ± 0.71
AAAATAATATATGTATGTACACAATTATTTATAAGT [XGTACX_site7267]	11.5 ± 0.89
TGTATTATTAATATTTGTACGTAATAATAAAAACAT [XGTACX_site3716]	11.5 ± 1
AAATAAATAAATAGACGTACAAAAATATTATACATT [XGTACX_site6776]	11.2 ± 0.8
TATATAAACCCACCTACACACACAACGTAAATGCAT [CACACA_site8702]	10.2 ± 0.14
GTATATATATTTGTACGTACATATTGTTGTAAACAC [XGTACX_site8833]	11.7 ± 0.71
TCTTTAATGATGTGTACACAAGAAAACATTGTTAAG [CACACA_site5299]	11.7 ± 0.89
ATTGTTTATATTGATTGTACTCATTTTTTTTTTATT [XGTACX_site1946]	11.5 ± 0.99
TTATATATTTTTATGTGTACTTATATATATATATAT [XGTACX_site6211]	11.7 ± 1.1
AATTATTTTAAATATTGTACTATTACAGAATGGTGT [XGTACX_site5693]	11 ± 0.56
CATACATATACTTTGTGTACATATATATATTATATA [XGTACX_site97]	11.4 ± 0.78

Sequence	gcPBM binding intensity (ln)
AAATTACTGTAAAAAAGTACAGAAGTTCTTATTTTT [XGTACX_site7416]	11.5 ± 0.93
TAAAAATGATCAAAGGGTACAGTATTAATTAAAAAA [XGTACX_site1079]	11.3 ± 0.93
AAAAAAAATTAGGAAACATGCATGTCCCGATAAATA [TGCATGCA_site149]	10.28 ± 0.049
TGTATTATATATACACAAATATTTATGTGTGTGTTT [XGTACX_negctrl_site475]	10.1 ± 0.11
ATACAATAAAGGTGTACACATATATGATGCAAGATG [CACACA_site5897]	11.7 ± 0.93
GTTTTCTAGTGGGGGTGTACATATTTATATTTAATA [XGTACX_site8378]	11.7 ± 0.86
TTATTTTATAATAAAAGTACACAAAAAAAAAAAAAA [XGTACX_site7668]	11.4 ± 1.1
AATTATTAAATATGTACACACGTACATTTTATAAAT [CACACA_site5341]	11.6 ± 1
TATAATAATACGTATTGTACTATTAGGTTAATTCGT [XGTACX_site264]	11.1 ± 0.66
GTTCATAAAAATTTTTGTACCCATAAAATATTCCTC [XGTACX_site8611]	11.2 ± 0.65
TATATATATATGTGTAGTACAACAAATATGAAAAAT [XGTACX_site4059]	11.7 ± 0.86
TATATTTATTTATTCTGTACTGAAGACAGTTATGTA [XGTACX_site8857]	10.8 ± 0.58
GGATGATTAAGGGGGACACACGTTTATATATTTATA [CACACA_site4342]	11.7 ± 0.9
AAAAAAATATAAATACGTACATATATATATATATAT [XGTACX_site432]	11.5 ± 0.98
TTTGAAATAAAAAGGTGTACACTCGATTAATAAATA [XGTACX_site6943]	11.8 ± 0.98
TAATATGAAATGTGTACACACGCACCCACAAAAAAA [CACACA_site8949]	11.8 ± 0.93
TTTATTTTTAAAGGCACACACATTTTTATTTTTAAA [CACACA_site2021]	10.1 ± 0.19
TATGGAACACACCTTAATATGTGATAAAATATGATA [GTGCAC_negctrl_site718]	10 ± 0.2
AAAATAATGTTTATATGTACATATATATATATATAT [XGTACX_site8815]	11 ± 0.57
AAAAATATATAAACACGTACACACACATATATGTAT [XGTACX_site7436]	11.6 ± 0.88
TATTTCAAATGTTATGTGCACATATTAATCCTACTT [GTGCAC_site9738]	10.5 ± 0.28
ACATCTAGGCTTATTTTATGATACATGTGAATATAT [TGCATGCA_negctrl_site325]	9.79 ± 0.099
TTATGTATAAACACACGTACACACACTAAGTATATC [XGTACX_site3254]	11.5 ± 1

Sequence	gcPBM binding intensity (ln)
ATAACATAACATAATACACACATATAAAAAAGAAAT [CACACA_site3028]	10.1 ± 0.18
ACTATTTTAAAAATATGTACATACGTTGTAATTTAA [XGTACX_site7999]	11.4 ± 0.83
AATTTCATTTTTAGAAGTACATTTATATTAAAAATC [XGTACX_site2888]	11.2 ± 0.95
TTAAAAGATATTACATGTACATATTCAATATATGTA [XGTACX_site5895]	11.1 ± 0.69
TTCTAAAATTATATAGTGCAATTATATTAATTTTTC	9.785 ± 0.078
ATGTAAATACATATATGTACACAAATATATATATAT [XGTACX_site3537]	11.6 ± 1.1
TTTTGGATACTTCATTTGTCCTGTTTTTTTTTTTTA [CACACA_negctrl_site399]	10.7 ± 0.37
CGTTATATATTTTATAGTACTTTTTGTAAATTTTTT [XGTACX_site7682]	11.1 ± 0.67
TTAATTAAATATTATACACACAAAAAAATAATTTTA [CACACA_site96]	10 ± 0.16
ATTTATATTTAATATACACACATTATTTTTTTATAT [CACACA_site574]	9.955 ± 0.021
ATATATGAAAATATATGTACACAACATATAAAATAG [XGTACX_site5132]	11.4 ± 0.83
TATATATATATATGTTGTACAAAAATGTAAAATATA [XGTACX_site7761]	11.1 ± 0.57
TGTACAACAATTTTTGCACACACCAAAACATAAAAT [CACACA_site1598]	11.1 ± 0.2
TTAACATAAATTGTGTCATTTTTTTTTTTTTTTTTA [CACACA_negctrl_site1221]	9.725 ± 0.021
AAAAAATATTTTTACAGTACATATATATAAAATGTT [XGTACX_site3215]	10.9 ± 0.58
TAAAATTTTTGTTTTTGTACGAAACATCAATTTTAC [XGTACX_site4963]	10.7 ± 0.34
ACGTATAATATGTACACACACATATATACAAAAAAA [CACACA_site917]	11.5 ± 1.1
TTATTTATATTTTTTTGTACACATATTGTATACATA [XGTACX_site1178]	11.5 ± 0.86
ATATATATATATATATGTACATATTTGATTTTTCTT [XGTACX_site8171]	11.1 ± 0.79
ATATGTTTTAAGTGTACACATATAATGTATTTTGTT [CACACA_site4929]	11.6 ± 0.9
ATTTTTATTAAAATATGTACGTATTTTACTCATACA [XGTACX_site5330]	11.6 ± 0.8
AACACATAAAAAAGGTGTACCATAAAATATACATAC [XGTACX_site4478]	11.4 ± 0.76
TATATTTTTATATTTTGTACATATAGTAAATATAAA [XGTACX_site4768]	10.8 ± 0.51

Sequence	gcPBM binding intensity (ln)
AAAAAAAAAAAAAAAAGTACACAAATAGATTTATAT [XGTACX_site3727]	11.6 ± 0.88
ATTAAATCATATGAATGTACGGATATATATATTTCC [XGTACX_site8650]	10.7 ± 0.48
ATATAATAATATTATACATGCAAAATATGTTCTTCA [TGCATGCA_site115]	9.795 ± 0.049
CAAAAAGGAATGTATGCACACAATTGATTTTAACTC [CACACA_site1468]	10 ± 0.13
TATTTTGAAAATAAAAGTACAAATTTTATATTTAAA [XGTACX_site3238]	11.1 ± 0.83
TTCGACGAGAGCAAGTGTACTCTTGAATAATTTATA [XGTACX_site7613]	11.3 ± 0.9
TTAAGATGCATAAATACATGCAAAGTAAATAATTCT [TGCATGCA_site517]	9.88 ± 0.014
TACACATACAGACATACACACATACACATATACACA [CACACA_site6918]	10.2 ± 0.23
TCCTTAAAATATGGTTGTACGTACATCCTAGGTGTT [XGTACX_site7068]	11.7 ± 0.97
TTTATATGTATTAAGTGTACACATATAATGTGTTTG [XGTACX_site6629]	11.5 ± 0.86
CCATTTACAAAAAGGAGTACACAAATATATGTTTAA [XGTACX_site649]	11.6 ± 0.93
GATGATAAAATATGTACACACAGTTTATACATTTTG [CACACA_site4055]	11.3 ± 0.76
ATTATAAGAAGGGGGGGTACATAAATATAAATGTAT [XGTACX_site5624]	11.9 ± 0.95
ATTAAATATATTTTGCGTACACAAAAAAATACGTTC [XGTACX_site3862]	11.6 ± 0.97
ATTTAAGGGGTGTATGCACACGACTATTCCGTATGA [CACACA_site4738]	10.23 ± 0.092
ATATATATAAATATATGTACTAATATATACATATAT [XGTACX_site2289]	11 ± 0.69
AATGTACACCCACCCACACACAAACAAATATATATA [CACACA_site5521]	11.4 ± 0.92
AAGGAACTATAATATACACACATAAGTGTACTTATA [CACACA_site7816]	11.5 ± 1
TGTAAATATAAATGTAATAAATATGTAAAAATAAAT [XGTACX_negctrl_site171]	9.79 ± 0.13
TATACATATAAATTGTGTACACATATATATATATTT [XGTACX_site7875]	11.6 ± 0.92
